Data published in PubChem BioAssay AID493094 (Broad Institute, 2011).
Calls of active or inactive are those of the source.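 How the source made its calls: active means falling FRET signal with an AC50 fitted within ten times the highest valid concentration tested for that sample (actives reach about 61 µM in these data); inactive means the rest, including compounds that raise the signal.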

Assay: YIC FRET probe signal interference, dose response, counter-screen for RanGTP-importin-beta inhibitor project, biochemical, dry powder samples (AID 493094)
Details: cell-free YIC FRET probe, YFP/CFP ratio; series mostly up to 100 µM; activity change, negative = inhibition: at the top concentration

| Compound | activity change, negative = inhibition | AC50 |
| --- | --- | --- |
| C[C@@H](Nc1nc(Cl)nc2ccccc12)c1ccccc1 | -3.98% (inactive) |  |
| CC(C)SCC(=O)Nc1ncc2c(n1)-c1ccccc1CC2 |  | 6.37 µM (active) |
| O=C(O)Cn1cc(/C=C2\SC(=O)N(CC(=O)N3CCCCCC3)C2=O)c2ccccc21 |  | 55.3 µM (active) |
| CCCN(CCC)c1nc(NCc2ccccc2)nc2ccccc12 | -6.33% (inactive) |  |
| CCCN(CCC)c1nc(N)c2ccccc2n1 | -8.69% (inactive) |  |
| c1ccc2c(N3CCCC3)nc(N3CCCC3)nc2c1 | -8.4% (inactive) |  |
| C[C@H](Nc1nc(N2CCCC2)nc2ccccc12)c1ccccc1 | -2.49% (inactive) |  |
| c1ccc(CNc2nc(N3CCCC3)nc3ccccc23)cc1 | 6.88% (inactive) |  |
| COc1cc2nc(N3CCCC3)nc(N3CCCC3)c2cc1OC | -4.26% (inactive) |  |
| C=CCn1c(N)c(C(=O)OCCC)c2nc3ccccc3nc21 |  | 36.9 µM (active) |
| CC1(C)CC(=O)c2c(C(F)(F)F)nn(-c3ccc(C(N)=O)c(OC4CCC(N)CC4)c3)c2C1 (stereo unspecified) | -11.5% (inactive) |  |
| CCCN(CCC)c1nc(N2CCCC2)c2cc(OC)c(OC)cc2n1 | -7.73% [at 26 µM] (inactive) |  |
| COc1ccc(CCNC(=O)c2cc3c(=O)n4cccc(C)c4nc3n(CCCN3CCOCC3)c2=N)cc1 |  | 4.28 µM (active) |
| CCCN(CCC)c1nc(N2CCOCC2)nc2ccccc12 | -4.59% (inactive) |  |
| Cc1cccc(-n2c(C)cc(/C=C3/C(=N)N4N=C(CC(C)C)SC4=NC3=O)c2C)c1 |  | 25.4 µM (active) |
| c1ccc2c(N3CCOCC3)nc(N3CCOCC3)nc2c1 | -0.521% (inactive) |  |
| COc1cc(OC)cc(C(=O)NCCNc2nc3cc(C)cc(C)c3cc2C#N)c1 |  | 27 µM (active) |
| CC1(C)CCC(c2ccc(Cl)cc2)=C(CN2CCN(c3ccc(C(=O)NS(=O)(=O)c4ccc(N[C@H](CCN5CCOCC5)CSc5ccccc5)c(S(=O)(=O)C(F)(F)F)c4)cc3)CC2)C1 | -3.98% (inactive) |  |

| Compound | activity change, negative = inhibition | AC50 |
| --- | --- | --- |
| Cc1cc(Nc2ccc(C(F)(F)F)cc2)n2ncnc2n1 | -7.53% (inactive) |  |
| CCCN(CCC)c1nc(N2CCNCC2)c2ccccc2n1 | -12.9% (inactive) |  |
| C[C@@H](Nc1nc(N2CCCC2)nc2ccccc12)c1ccccc1 | 2.73% (inactive) |  |
| CCCN(CCC)c1nc(Cl)nc2ccccc12 | -9.7% (inactive) |  |
| CC1(C)CC(=O)c2c(C(F)(F)F)nn(-c3ccc(C(N)=O)c(NC4CCC(OC(=O)CN)CC4)c3)c2C1 (stereo unspecified) | -7.87% (inactive) |  |
| O=c1[nH]c(N2CCCC2)nc2ccccc12 | -5.45% (inactive) |  |
| COCCNC(=O)/C(C#N)=C/c1cn(CC(=O)NCc2ccco2)c2ccccc12 |  | 61.3 µM (active) |
| CC(Nc1nc(N2CCCC2)nc2ccccc12)c1ccccc1 (stereo unspecified) | -5.12% (inactive) |  |
| CC1(C)CC(=O)c2c(C(F)(F)F)nn(-c3ccc(C(N)=O)c(NC4CCC(O)CC4)c3)c2C1 (stereo unspecified) | -5.26% (inactive) |  |
| Cc1ccc(S(=O)(=O)c2cc3c(=O)n4cccc(C)c4nc3n(C3CCCCC3)c2=N)cc1 |  | 26 µM (active) |
| COc1ccc(-c2cc(C(F)(F)F)n3nc(N)nc3n2)cc1 |  | 54.5 µM (active) |
| CCCN(CCC)c1nc(N2CCCC2)nc2cc(OC)c(OC)cc12 | 0.149% [at 50 µM] (inactive) |  |
| CCNc1nc(N2CCCC2)nc2ccccc12 | -7.07% (inactive) |  |
| C[C@H](Nc1nc(Cl)nc2ccccc12)c1ccccc1 | -1.62% (inactive) |  |
| Clc1nc(NCc2ccccc2)c2ccccc2n1 | -8.16% (inactive) |  |
| CC1=C(C(=O)OCC2CCCO2)C(c2ccccc2OC(C)C)C2C(=O)CC(c3ccco3)CC2=N1 (stereo unspecified) |  | 13.2 µM (active) |
| CCN(CC)c1nc(N2CCCC2)nc2ccccc12 | -6.96% (inactive) |  |
| CCCN(CCC)c1nc(N2CCCC2)nc2ccccc12 |  | inactive |
